In PubChem BioAssay AID1508609 (The Scripps Research Institute Molecular Screening Center, 2020):
Screen size: about 6,700 compounds; fewer than 10 were called active.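 The calls were made as follows: active = mean percent activation across replicates above the confirmation screen cutoff of 4.91%; inactive = the rest.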 Only a sample is shown.

Target: G-protein coupled receptor 151 (Homo sapiens) (UniProt Q8TDV0)
Assay: GPR151 agonism via beta-arrestin recruitment – cell-based, PathHunter beta-arrestin, luminescence, confirmation (AID 1508609)
Settings: GPR151 PathHunter beta-arrestin cells, 90 min, at 11.2 µM, hits give high values, % of EA-reagent control over plate median

Chain of G-protein coupled receptor 151 (Homo sapiens) (Q8TDV0 whole entry, looked up): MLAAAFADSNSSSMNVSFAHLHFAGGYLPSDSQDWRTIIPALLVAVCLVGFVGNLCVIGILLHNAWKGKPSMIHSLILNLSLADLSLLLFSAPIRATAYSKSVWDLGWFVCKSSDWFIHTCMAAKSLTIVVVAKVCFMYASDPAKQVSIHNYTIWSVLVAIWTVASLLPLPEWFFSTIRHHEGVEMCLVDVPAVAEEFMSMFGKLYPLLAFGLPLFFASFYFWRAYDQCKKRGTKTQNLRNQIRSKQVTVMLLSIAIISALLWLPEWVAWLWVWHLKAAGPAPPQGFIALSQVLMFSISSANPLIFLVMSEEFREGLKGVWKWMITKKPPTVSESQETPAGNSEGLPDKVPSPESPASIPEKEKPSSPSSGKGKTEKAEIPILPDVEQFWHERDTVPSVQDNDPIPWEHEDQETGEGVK

activation, inactive:
COC(=O)c1c(NC(=O)Nc2ccc(Cl)c(Cl)c2)sc2c1CCCC2 0.7%, O=C1NCCN(Cc2ccc(-c3ccccc3)cc2)C1CC(=O)N1CCCCC1 (stereo not drawn) 0.39%, Cc1ccc(C)c(CN2CCC(n3nccc3NC(=O)C(C)(C)C)CC2)c1 0.69%, CCn1c(COc2ccccc2)nnc1Sc1ccc([N+](=O)[O-])cc1C=O 0.71%, Cc1cc(N2CCOCC2)ccc1C=C1C(=O)c2ccccc2C1=O -0.77%, COC(=O)c1c(-c2ccccc2)csc1NC(=O)c1ccc(OC)c([N+](=O)[O-])c1 0.78%, Cc1ccc(C(=O)Oc2ccccc2/C=N/N=C2\NC(=O)C(CC(=O)O)S2)cc1 (stereo not drawn) -0.38%, Cc1ccc(S(=O)(=O)Cn2nnnc2CN2CCN(c3ccccc3F)CC2)cc1 1.76%, CCN(CC)c1nc(Nc2ccccc2)nc(Nc2ccccc2)n1 -0.22%, C=CCn1c2ccccc2c2nnc(SCc3[nH]c(=O)[nH]c3C(=O)CCCCC(=O)OCC)nc21 1.2%, COC(=O)c1cc(NC(=O)COc2ccc([N+](=O)[O-])cc2)cc(C(=O)OC)c1 0.64%, CC(C)COC(=O)c1ccc(NC(=O)C2C3C=CC(C3)C2C(=O)O)cc1 (stereo not drawn) 1.05%, O=C(N/N=C\C=C\c1ccccc1)c1ccccn1 -0.98%, COc1ccc(NC(=S)N2CCN(S(=O)(=O)c3ccc(F)cc3)CC2)c(OC)c1 -0.28%, Cc1cccn2c(=O)c3cc(C(=O)NC4CCCCC4)c(=N)n(C4CCCCC4)c3nc12 -0.69%, OCCC1CN(Cc2ccc3cc(F)ccc3n2)CCN1C1CCCC1 (stereo not drawn) 1.64%, O=C(Cn1c(=O)n(Cc2ccccc2)c(=O)c2ccccc21)c1ccccc1 1.26%, CCOc1c(Cl)cc(CNCc2ccccc2)cc1OC -0.5%, COC(=O)c1oc2ccc(Br)cc2c1NC(C)=O 0.35%, O=C(c1ccc(CNS(=O)(=O)c2ccc(Cl)cc2)cc1)N1CCCC1 1.92%, C=CCc1cccc(/C=N/NC(=O)CCC(=O)Nc2ccc(Br)cc2)c1O -0.44%, O=C(CN1CCOCC1)Nc1c(Cl)cc(Cl)cc1Cl 0.82%, CCOC(=O)c1ccc(NC(=O)c2ncn(-c3ccccc3)n2)cc1 0.02%, Cn1ncc2c(NNC(=O)Cc3cccc4ccccc34)ncnc21 0.44%, CCCCc1ccc(NC(=O)CN2C(=O)C(C)SC(C)C2=O)cc1 (stereo not drawn) 0.42%, COc1ccc(CCNc2cc(C)nc(Nc3cccc(N(C)C)c3)n2)cc1 0.06%, O=C(Nc1ccc(NC(=O)c2cccc3c(Br)cccc23)cc1)c1ccco1 1.13%, COC(=O)[C@@H]1CC(O)CN1C(=O)C12CC3CC(CC(C3)C1)C2 (stereo partly drawn) 0.35%, CC1=C(C(=O)Nc2cccc(F)c2)C(c2ccccn2)C2=C(CCCC2=O)N1 (stereo not drawn) 0.25%, NC(=S)N/N=C/c1ccc([N+](=O)[O-])cc1 -0.11%, CC(C)C(=O)NC(=S)Nc1ccccc1F 0.14%, COc1ccc(C2(NC(=O)CCn3cnc4sc(C)c(C)c4c3=O)CCCCC2)cc1 0.69%, CCC1=C(C)c2cc3nc(C(=O)OCc4ccccc4)c(C)c-3c(C)n2C1C (stereo not drawn) -0.16%, CCN(CC)C(=O)C1CCCN(c2cc(N)nc(N)n2)C1 (stereo not drawn) -0.11%, CCC1C(=O)NCCN1Cc1ccc2c(c1)CN(Cc1c[nH]c3ccccc13)CCO2 (stereo not drawn) 1.68%, CN1C(=O)c2ccc(N3C(=O)c4cccc([N+](=O)[O-])c4C3=O)cc2C1=O -0.57%, Cc1ccc[n+](-c2ncnc(N)c2[N+](=O)[O-])c1 -0.67%, COc1cccc(-c2ocnc2C(=O)Nc2ccc3nc(-c4cccnc4)oc3c2)c1 0.94%, O=C(c1cc([N+](=O)[O-])ccc1NC1CCCCC1)N1CCOCC1 -1.3%, C=CCN1C(=O)CC(C(=O)OC)C12CCN(C1CCN(C(=O)OCC)CC1)CC2 (stereo not drawn) -0.6%, Cc1cccc(-n2nc3c(c2NC(=O)CCC2CCCCC2)CS(=O)(=O)C3)c1C 0.42%, COc1ccc(C2C(C#N)=C(N)Oc3c2c(C)nn3-c2ccccc2)cc1 (stereo not drawn) 0.69%, CC(=O)c1ccc(NC(=O)c2ccc(CN(c3ccc(C)c(C)c3)S(C)(=O)=O)cc2)cc1 -0.1%, CC1CCCC(NCc2c(C(=O)O)n(Cc3ccc(Cl)cc3)c3ccccc23)C1C (stereo not drawn) 0.3%, Cc1cccc(C)c1-n1c(=S)sc2c(=O)n(-c3cccc(Cl)c3)c(SCC#N)nc21 2.02%, CCCCc1ccc(N=Cc2nc(-c3cccc4ccccc34)oc2O)cc1 -1.01%, Cc1ccc(N2C(=O)CC(N3CCN(Cc4ccc(Cl)cc4)CC3)C2=O)cc1Cl (stereo not drawn) 0.04%, Oc1ccc(Cn2cc[nH]c2=S)cc1 -0.7%, CC(C)NC(=O)/C=C/c1ccccc1Cl -0.37%, COc1ccc(C(=O)CSc2nc3sc4c(c3c(=O)n2-c2ccc(Cl)cn2)CCCC4)c(F)c1 -0.67%, NC(=O)C1CCN(C(=O)c2ccc(-c3ccccc3)cc2)CC1 -1.12%, COCCNC(=S)N1CCN(c2ccccc2OC)CC1 0.65%, Cc1ccc(-c2nnc(N3CCOCC3)c3ccccc23)cc1S(=O)(=O)N1CCN(C)CC1 -0.46%, CC(C)n1c(=O)[nH]c2c(C(N)=O)nc(-c3ccc(-c4ccccc4)cc3)nc21 -0.04%, COc1ccc(OC)c(/C=N/n2nnnc2N)c1 -0.17%, O=C(NCc1ccsc1)c1ccc(-n2cccc2)cc1 0.53%, C=CCc1ccccc1OCCN1CCNCC1 -0.14%, Cc1ccc(S(=O)(=O)NCC(c2cccnc2)N2CCN(c3ccc(F)cc3)CC2)cc1 (stereo not drawn) -0.45%
